{"source": "paper PMC5540273", "about": "(PLoS ONE, 2017);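 note: KINOMEscan kinase panel screen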"}
{"tested_on": "NEK1", "conditions": "concentration: 1 μM, replicates: in singlicate; n = 1", "units": {"%Inh": "%"}}
{"compound": "Cc1cccc(-c2nc(-c3ccc(S(C)(=O)=O)cc3)sc2-c2ccncc2)c1", "%Inh": 8}
{"compound": "Nc1nc(-c2ccc3c(N)n[nH]c3c2)cc(N2CCCC2)n1", "note": "[GSK2227430]", "%Inh": 12}
{"compound": "NCC(NC(=O)c1cc(-c2cn[nH]c2)c(-c2ccnc3[nH]ccc23)s1)c1ccccc1.O=C(O)C(F)(F)F.O=C(O)C(F)(F)F", "note": "(centres unmarked) [GSK1325775]", "%Inh": 72}
{"compound": "Cc1c(Cn2c(C)nn3c(=O)cc(N4CCOC(C)C4)nc23)cccc1C(F)(F)F", "note": "(centres unmarked) [GSK2344444]", "%Inh": 0}
{"compound": "O=C(Nc1cccc(-c2nn3ncccc3c2-c2ccnc(Nc3cccc(C(F)(F)F)c3)n2)c1)c1c(F)cccc1F", "note": "[GSK299495]", "%Inh": 0}
{"compound": "N#Cc1c(N2CCOCC2)sc(-c2ccn[nH]2)c1-c1ccc(Cl)cc1", "%Inh": 9}
{"compound": "CCc1nc(-c2cccc(C)c2)c(-c2ccnc(NCc3ccccc3)c2)s1", "%Inh": 7}
{"compound": "Nc1nccc(-c2c(-c3ccc(F)cc3)ncn2C2CCN(CC(F)(F)F)CC2)n1", "note": "[SB-236560]", "%Inh": 0}
{"compound": "CC(=O)Nc1ccc(COc2ccc(Nc3ccnc4cc(-c5ccccn5)ccc34)cc2)cc1.Cl", "note": "[GW440148]", "%Inh": 0}
{"compound": "O=C(NCCCN1CCOCC1)c1cccc(Nc2nccc(Nc3ccc(Oc4ccccc4)cc3)n2)c1", "note": "[GW663929]", "%Inh": 11}
{"compound": "COc1cc2c(cc1OCCN1CCN(C)CC1)ncc1c3ccc(C#N)cc3[nH]c21", "%Inh": 0}
{"compound": "COc1ccc(Nc2ncc(C#N)c(Nc3ccccc3C(N)=O)n2)cc1N1CCN(C)CC1.Cl", "note": "[GSK1558669]", "%Inh": 91.6}
{"compound": "Cn1ccc2ncnc(Oc3ccc(NC(=O)Nc4ccncc4)c(Cl)c3)c21", "%Inh": 0}
{"compound": "COc1cc2c(cc1OC[C@@H](O)CO)ncc1c3ccc(C#N)cc3[nH]c21", "%Inh": 0}
{"compound": "Cc1cn2c(=O)cc(N3CCOCC3)nc2n1Cc1cccc(Cl)c1Cl", "note": "[GSK2334006]", "%Inh": 0}
{"compound": "Cn1cc(-c2ccc3c(c2)CCN3C(=O)Cc2ccccc2Cl)c2c(N)ncnc21", "note": "[GSK2608885]", "%Inh": 0}
{"compound": "NS(=O)(=O)c1cccc(-c2ccc3nccc(-c4cccc(S(N)(=O)=O)c4)c3c2)c1", "note": "[GW867253]", "%Inh": 0}
{"compound": "Cl.Oc1cccc(Nc2ccnc3cc(-c4ccncc4)ccc23)c1", "note": "[GW494601]", "%Inh": 0}
{"compound": "[2H]C([2H])(c1cccc(C(F)(F)F)c1C)n1ccn2c(=O)nc(N3CCOCC3)cc12", "note": "[GSK2336394]", "%Inh": 0}
{"compound": "Cl.Nc1ncnc2occ(-c3ccc(NC(=O)Nc4cc(C(F)(F)F)ccc4F)cc3)c12", "note": "[SB-707548]", "%Inh": 40}
{"compound": "O=C1NC(=O)C(N2CCc3ccccc32)=C1c1cccc(Cl)c1", "note": "[SB-408010]", "%Inh": 3}
{"compound": "C[C@@H](Oc1cc(-n2cnc3ccc(NC(=O)NC(C)(C)C)cc32)sc1C(N)=O)c1ccccc1Cl", "note": "[GSK346294]", "%Inh": 0}
{"compound": "O=c1cc(N2CCOCC2)nc2n(Cc3cccc(Cl)c3Cl)c(C3CC3)nn12", "note": "[GSK2358994]", "%Inh": 0}
{"compound": "CSc1ccc(-c2cc3ncnc(SCC(=O)O)c3s2)cc1", "%Inh": 2}
{"compound": "c1ccc(-c2n[nH]cc2-c2ccnc3ccccc23)nc1", "note": "[GW271431]", "%Inh": 0}
{"compound": "O=C(NCCNc1ccnc(Nc2ccc(F)cc2)n1)c1cc2ccccc2s1", "note": "[GSK1379874]", "%Inh": 0}
{"compound": "Fc1ccc(-c2ncn(CCCN3CCOCC3)c2-c2cccnc2)cc1", "note": "[SB-211743]", "%Inh": 0}
{"compound": "Cc1ccc(NC(=O)c2ccnc(N3CCN(C)CC3)c2)cc1-c1ccc(C(=O)NCC2CC2)cc1", "note": "[GW775604]", "%Inh": 20}
{"compound": "CN1c2ccc(CNc3ccc(F)cc3)cc2-c2c(cnn2C)S1(=O)=O", "%Inh": 1}
{"compound": "CNc1ncnc2[nH]ncc12", "note": "[SKF-18355]", "%Inh": 0}
{"compound": "COCCNC(=O)c1ccc(-c2cc(C(=O)NC3CC3)cc(F)c2C)cc1", "note": "[GW868318]", "%Inh": 0}
{"compound": "CCc1ccnc(/C=C/c2n[nH]c3cc(Sc4ccccc4C(=O)NC)ccc23)c1", "%Inh": 0}
{"compound": "CC(C)Oc1ccc2c(-c3ccnc(Nc4ccc(N5CCN(C)CC5)cc4)n3)cnn2n1", "note": "[GW696155]", "%Inh": 86}
{"compound": "c1ccc(-c2cc(-c3c[nH]nc3-c3ccccn3)ccn2)cc1", "note": "[GW576604]", "%Inh": 0}
{"compound": "Fc1ccc(-c2ncn(CCCN3CCOCC3)c2-c2ccccn2)cc1", "note": "[SB-211742]", "%Inh": 0}
